In PMC6212790, “How bacterial xenogeneic silencer rok distinguishes foreign from self DNA in its resident genome”:
Whole data set: some 33,000 sequences, median “e-score” near -0.037, cut for the highest 2% near 0.34. Only a selection was taken, and the highest values are over-represented in it overall.

These sequences were tested against T1, GST-Rok (full length) (Bacillus subtilis subsp. subtilis str. …, UniProt O34857 1-191) (assay: protein binding microarray; Rok is a gene silencer of Bacillus subtilis; high values mean tight binding). Details: protein: recombinant; tags: GST (pTH5325, pDEST15-Magic modified); dsDNA, one strand shown.
T1 sequence: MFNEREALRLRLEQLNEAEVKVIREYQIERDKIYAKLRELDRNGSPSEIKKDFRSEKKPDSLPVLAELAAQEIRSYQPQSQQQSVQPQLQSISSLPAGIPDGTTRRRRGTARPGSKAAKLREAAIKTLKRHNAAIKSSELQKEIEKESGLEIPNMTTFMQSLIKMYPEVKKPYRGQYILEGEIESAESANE
Summary of the method: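 Each has a 25-mer constant primer and a 35-mer variable part from a de Bruijn sequence of order 10, covering every non-palindromic 8-mer at least 32 times (palindromic 16). Preference for each 8-mer is given as a rank-based, unitless enrichment score (E-score). Its range runs from 0.5 (most favored) to −0.5 (most disfavored).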

Sequence	binding signal
ATATCTGC	0.221 E-score
AACGTAGA	0.17 E-score
GAATCTAA	0.201 E-score
AGCACATG	-0.117 E-score
CTTATACA	0.283 E-score
ACAAACTG	0.127 E-score
GTACCAGA	-0.0447 E-score
CTGAGATA	0.0758 E-score
ACCTACCG	0.169 E-score
GAATATCA	0.18 E-score
ACTAGTCG	0.292 E-score
TAAGCTGA	-0.0981 E-score
CTACGGTA	0.175 E-score
AGTTACGA	0.167 E-score
CAAATCTC	0.0513 E-score
CGTCGCGC	0.0557 E-score
AACTACAG	0.337 E-score
CTTATAAA	0.0863 E-score
CCCGGCAC	-0.109 E-score
AACTATAC	0.33 E-score
AACTAGTT	0.441 E-score
TGTAGAAA	0.396 E-score
AGATTAAG	0.135 E-score
GTTTAGTA	0.272 E-score
ATCTAGTA	0.408 E-score

Sequence	binding signal
GCGAAGTA	0.155 E-score
TAGTTTCA	0.392 E-score
CAAGCGTA	-0.175 E-score
CAAGTTAA	0.0371 E-score
AAGTAGAT	0.374 E-score
CGAAAAGA	0.00822 E-score
AGTGGTAC	0.191 E-score
ACGCCGAC	-0.196 E-score
AGACTACA	0.0935 E-score
AAAACTAC	0.453 E-score
CTAATCGC	0.18 E-score
ACGAGAAA	-0.0804 E-score
ATATATTA	0.467 E-score
CTAATTTA	0.286 E-score
GTTAACGA	0.241 E-score
TAAATGTA	0.411 E-score
AGGCGCTA	-0.15 E-score
GACTAAAA	0.123 E-score
ATAGATAA	0.297 E-score
CCTAACTA	0.26 E-score
CAACTTAC	0.216 E-score
AACCGGTA	0.274 E-score
AGTGGCAG	-0.029 E-score
GAGTACCA	-0.0678 E-score
ATCTACAT	0.372 E-score

Sequence	binding signal
AGTGGGCA	-0.0765 E-score
ATAACACG	0.22 E-score
TACAAATA	0.375 E-score
CAACTGTG	-0.0366 E-score
AACCATAA	0.0915 E-score
GCATTAAC	0.0561 E-score
CTTAATGC	0.13 E-score
AAATATAC	0.376 E-score
ATACCTAT	0.333 E-score
AATATTAT	0.208 E-score
CTATATAA	0.345 E-score
GGAGGAAA	-0.0576 E-score
AACGACCG	-0.0771 E-score
CTATATTA	0.384 E-score
CAATTATC	0.2 E-score
CATACATC	0.158 E-score
GGACTATA	0.0812 E-score
GTCGGCAA	-0.0858 E-score
ACATACTG	0.141 E-score
ACAGGAGT	0.0409 E-score
GGGATATA	0.221 E-score
CAAACTCC	-0.0836 E-score
ATTTGGGA	-0.131 E-score
CGCCCTAC	-0.152 E-score
GTCTACCA	0.0944 E-score

Sequence	binding signal
CTATACTA	0.288 E-score
CACATCTA	0.268 E-score
ACATAGAC	0.0568 E-score
GTAGTACA	0.236 E-score
GTTATAGA	0.11 E-score
CGCGCATA	0.139 E-score
CTCTTTAC	0.158 E-score
GATTTACC	0.275 E-score
AAACAGGG	-0.0541 E-score
GAATTTAC	0.268 E-score
TACCTATA	0.37 E-score
CAATATAC	0.34 E-score
GTTACATA	0.212 E-score
GGTAGGTA	0.304 E-score
ACGGACAC	-0.126 E-score
AGAATATA	0.296 E-score
AGGCGTGC	-0.13 E-score
AATTTTCG	0.139 E-score
CGTGCCTA	-0.0621 E-score
AAATTCGT	0.226 E-score
TGACTACA	0.197 E-score
TCAAGCAA	-0.0617 E-score
CCACTATA	0.162 E-score
AGATGTAA	0.17 E-score
AGGTGTCA	-0.0859 E-score

Sequence	binding signal
CTAACTAC	0.397 E-score
AAATCTCG	0.144 E-score
AGTACGTA	0.332 E-score
CGTCGCAA	-0.166 E-score
ACATATAA	0.329 E-score
GTCTAGCA	-0.0242 E-score
AAACTAAG	0.345 E-score
TCGAAAAA	-0.0412 E-score
ATGAGGCG	-0.173 E-score
CGATATAC	0.239 E-score
GCATCGAC	0.0744 E-score
AATAACTG	0.195 E-score
TAAACTAA	0.288 E-score
CTAAGGCC	-0.158 E-score
ATACAAAT	0.32 E-score
CAGCTGTA	0.0605 E-score
AACCTCAC	-0.146 E-score
TAGCAGCA	0.0346 E-score
CTCCATTC	0.0472 E-score
ACTAGTAG	0.426 E-score
CGTGGCTC	-0.0956 E-score
ATATATGC	0.338 E-score
CGACGAGA	-0.0756 E-score
ACGTGGGC	-0.0245 E-score
ATTCGCAC	-0.0552 E-score

Sequence	binding signal
GGCTAAGA	0.000408 E-score
GTAGACAA	-0.0127 E-score
GCTTAGAA	-0.0146 E-score
ACCGATAT	0.338 E-score
CGTAATAG	0.318 E-score
ACTACTAA	0.386 E-score
GGTACTAC	0.212 E-score
TATACAAA	0.402 E-score
ACGTTGGA	-0.0982 E-score
TGATAGAA	0.388 E-score
GGAAACTA	0.362 E-score
TATAATAA	0.33 E-score
AGGTAGAC	0.191 E-score
AGACTGTC	0.0207 E-score
AGATAATG	0.225 E-score
AACGTTAT	0.216 E-score
GAGTTATA	0.222 E-score
TAAAATTA	0.199 E-score
CAACGACG	-0.1 E-score
AACGTTAC	-0.0148 E-score
AGAAGCTA	0.0762 E-score
AATCTATG	0.174 E-score
ACTACTTA	0.432 E-score
CAAAGACC	-0.0604 E-score
GTTAATAA	0.303 E-score

Sequence	binding signal
AACAACTA	0.292 E-score
AACTATAA	0.326 E-score
AATTAAGG	0.158 E-score
ACTATAAT	0.411 E-score
CTACCTAC	0.346 E-score
AAATCCAT	0.193 E-score
AGTAGTTC	0.413 E-score
AAGACGTA	0.132 E-score
AAATAGAA	0.368 E-score
GTAAACGA	-0.0497 E-score
CGAGTAGA	0.0915 E-score
CTATTCTA	0.128 E-score
TACTTCTA	0.36 E-score
ACTGATAT	0.242 E-score
GGAATATA	0.366 E-score
ACAGTGTC	0.114 E-score
CGGACTCA	-0.0715 E-score
CTAAACTC	0.235 E-score
CGATCTAG	0.214 E-score
GTGTACAA	0.167 E-score
ATACGGTA	0.348 E-score
TAATAGCA	0.257 E-score
ACTAGTCT	0.248 E-score
AGTACAAG	0.217 E-score
CAGTAGTC	-0.166 E-score

Sequence	binding signal
CTTATTAC	0.299 E-score
CACAAAAC	0.0504 E-score
CAATATTC	0.21 E-score
GGGTAGTA	0.238 E-score
AGTTGCGA	0.0582 E-score
GATAACTA	0.222 E-score
TATATAGA	0.404 E-score
GAGAGAGA	-0.124 E-score
CTTACAAG	-0.114 E-score
GTTAAGTA	0.191 E-score
CAGTGGAA	0.0127 E-score
AACTACGT	0.306 E-score
ACGTTAGA	0.156 E-score
AAGCAAAA	0.0376 E-score
AGTATACA	0.271 E-score
CTATATCA	0.231 E-score
CAAACTAA	0.378 E-score
AATTACTG	0.191 E-score
TGCTGAAA	-0.0464 E-score
ATAGATAC	0.331 E-score
CCGCTCAG	-0.0853 E-score
GTTATTCA	0.0398 E-score
ACAGTGTA	0.268 E-score
AGCGGTAC	-0.166 E-score
CATACTAA	0.125 E-score

Sequence	binding signal
ATACATAG	0.391 E-score
CGCGGTAA	0.147 E-score
GTATATAA	0.278 E-score
AACCACCT	-0.126 E-score
AATATTAA	0.334 E-score
GGCTATCA	-0.0678 E-score
ACATATAC	0.289 E-score
GATTGCAA	0.0926 E-score
AATACTGT	0.171 E-score
ATAAACTA	0.361 E-score
CCCGTTTC	-0.0198 E-score
AGCTAGTA	0.373 E-score
GGTAAAAC	0.192 E-score
GGAAACAA	0.207 E-score
GATGTACA	0.282 E-score
CCGTACAA	0.188 E-score
ATTAGAAA	0.233 E-score
CCGGTATA	-0.0189 E-score
AGTGTTAG	0.118 E-score
